Measured values reported in PubChem BioAssay (Tox21).
Results filed as inconclusive are left out. Calls of active or inactive are those of the source. Unless noted, calls come from the whole dose curve; as a rule, active = well fitted curve in the direction sought with a large enough effect in the repeat runs; inconclusive = weak or mixed curves; inactive = no such curve, though single readings can be large; an effect the other way counts as inactive or inconclusive.

Legend:
[1] = qHTS assay to identify small molecule agonists of the TGF-beta/Smad signaling pathway - cell viability counter screen (AID 1346829); note: top concentration of the series differs between compounds; nearly all actives have a fitted effect of over 45% in size
In short: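 Compound-treated SBE-bla HEK 293T cells (5 hr, 37 C) were assessed for viability with CellTiter-Glo in parallel with the reporter read.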

[2] = qHTS assay to identify small molecule agonists of the TGF-beta/Smad signaling pathway (AID 1346859; active = well fitted activation curve with a large enough effect in the signal ratio in the repeat runs, not every such curve was filed as active; the % refers to the signal ratio; note: series mostly up to about 77 µM)
In short: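 Dual-wavelength fluorescence (460/530 nm emission) quantified beta-lactamase expression under the Smad binding element in HEK 293T cells following 5 hr compound treatment at 37 C.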

[3] = Caspase-3/7 induction in HepG2 cells by small molecules, qHTS assay (AID 1346978); note: nearly all actives have a fitted effect of over 15% in size
In short: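 Wild-type HepG2 cells (2,000/well) were settled 5 h at 37 C, 5% CO2, then exposed to compounds in DMSO for 17 h. Caspase-3/7 activity was read by luminescence 30 min after adding Caspase-Glo 3/7 reagent at room temperature.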

[4] = Caspase-3/7 induction in CHO-K1 cells by small molecules, qHTS cell viability counter screen (AID 1346979); note: nearly all actives have a fitted effect of over 35% in size
In short: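 Seeding: 1,500 CHO-K1 cells/well. Rest: 5hr, 37C. Treatment: compounds in DMSO, 16hr. Read: CellTiter-Fluor, 1hr, fluorescence.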

[5] = Caspase-3/7 induction in CHO-K1 cells by small molecules, qHTS assay (AID 1346980); note: nearly all actives have a fitted effect of over 15% in size
In short: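 Wild-type cells were seeded at 1,500 per well and settled 5 hr at 37 C, 5% CO2, then exposed to DMSO-dissolved compounds for 17 hr. Caspase-Glo 3/7 reagent was added, and luminescence was read after 30min at room temperature.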

[6] = Caspase-3/7 induction in HepG2 cells by small molecules, qHTS cell viability counter screen (AID 1346981); note: series mostly up to about 92 µM; nearly all actives have a fitted effect of over 30% in size
In short: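 Fluorescence read-out of live-cell protease activity (CellTiter-Fluor) after 1 hr with reagent. This was measured in the same wells as the caspase-3/7 luminescence, on HepG2 cells exposed to DMSO-dissolved compounds for 16 hr at 37 C.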

[7] = molecular target: Nuclear receptor subfamily 1 group I member 2 (Homo sapiens) (UniProt O75469); test: Human pregnane X receptor (PXR) small molecule agonists, qHTS assay (AID 1346982); note: nearly all actives have a fitted effect of over 35% in size; note: potency is the fitted concentration of half-maximal effect
Sequence of Nuclear receptor subfamily 1 group I member 2 (Homo sapiens) (O75469 whole entry, looked up): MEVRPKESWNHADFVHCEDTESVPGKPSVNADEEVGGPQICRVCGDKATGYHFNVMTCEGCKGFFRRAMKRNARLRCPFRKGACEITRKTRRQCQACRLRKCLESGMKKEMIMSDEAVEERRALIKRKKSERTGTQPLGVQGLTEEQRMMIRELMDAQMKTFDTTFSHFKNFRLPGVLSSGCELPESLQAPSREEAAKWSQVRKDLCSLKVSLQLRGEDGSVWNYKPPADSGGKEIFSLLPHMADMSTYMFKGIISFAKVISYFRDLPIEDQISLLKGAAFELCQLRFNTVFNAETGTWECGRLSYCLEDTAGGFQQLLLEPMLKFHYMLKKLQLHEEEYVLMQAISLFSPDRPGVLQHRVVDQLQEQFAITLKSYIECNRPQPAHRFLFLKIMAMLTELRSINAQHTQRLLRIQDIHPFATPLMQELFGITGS
In short: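 HepG2 PXR-Luc reporter line, 5% charcoal-stripped FBS; 5 hr pre-incubation, compound (DMSO) 24 hr at 37 C/5% CO2; ONE-Glo 30 min RT; luminescence read-out.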

[8] = Human pregnane X receptor (PXR) small molecule agonists, qHTS cell viability counter screen (AID 1346977); note: nearly all actives have a fitted effect of over 50% in size
In short: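 HepG2 cells stably carrying the PXR-Luc reporter are cultured with 5% charcoal-stripped FBS and treated with compounds for 24hr. CellTiter-Fluor is added at 23hr and fluorescence is read after 1hr.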

[9] = molecular target: Thyrotropin-releasing hormone receptor (Homo sapiens) (UniProt P34981); test: qHTS assay to identify small molecule agonists of the thyrotropin-releasing hormone receptor (TRHR) signaling pathway (AID 1346891; calls by dose curve;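 note: HEK293 cells expressing TRHR with calcium dye readout; series mostly up to about 58 µM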)
Sequence of Thyrotropin-releasing hormone receptor (Homo sapiens) (P34981 whole entry, looked up): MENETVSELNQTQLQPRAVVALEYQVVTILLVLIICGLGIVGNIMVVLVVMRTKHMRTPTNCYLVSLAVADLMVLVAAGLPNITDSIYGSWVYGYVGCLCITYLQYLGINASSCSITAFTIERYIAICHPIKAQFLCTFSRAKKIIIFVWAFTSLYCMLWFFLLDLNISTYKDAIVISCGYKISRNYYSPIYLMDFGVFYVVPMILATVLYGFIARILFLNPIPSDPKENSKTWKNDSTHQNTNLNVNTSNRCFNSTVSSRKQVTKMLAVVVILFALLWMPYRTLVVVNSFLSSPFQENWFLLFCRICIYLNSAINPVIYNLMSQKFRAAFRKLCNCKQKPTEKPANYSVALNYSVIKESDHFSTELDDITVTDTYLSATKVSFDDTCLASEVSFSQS
In short: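 Kinetic fluorescence (3 min, 1 s intervals) reported intracellular calcium after compound transfer onto TRHR-Hek293 cells pre-loaded with dye for 2 h at 37 °C.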

[10] = molecular target: Thyrotropin-releasing hormone receptor (Homo sapiens) (UniProt P34981); test: qHTS assay to identify small molecule antagonists of the thyrotropin-releasing hormone receptor (TRHR) signaling pathway (AID 1346877; active = well fitted inhibition curve with a large enough effect in the repeat runs, not every such curve was filed as active; note: series mostly up to about 51 µM)
In short: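 HEK293/TRHR cells, 18 h, 37 °C; Ca2+ dye 2 h; cpd 5 min RT; TRH 1 nM final; fluorescence read 3 min, 1 s intervals; 15 concs, triplicate.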
% is set by controls: 0 for no effect and ±100 for the full control effect.

CCCCOC(=O)C(C)OC(=O)CCC (configuration not stated)
inactive: outcome [1] | outcome [2] | outcome [3] | Potency [4] | outcome [5] | Potency [6] | Potency [7]

CCCCCCCC/C=C\CCCCCCCC(=O)OC[C@@H](O)[C@H]1OC[C@H](O)[C@H]1O
inactive: outcome [1] | outcome [2] | Potency [8] | outcome [3] | Potency [4] | outcome [5] | Potency [6] | Potency [7]

CC(=O)OC(C)(C)Cc1ccccc1
inactive: outcome [1] | outcome [2] | Potency [8] | outcome [3] | Potency [4] | outcome [5] | Potency [6] | Potency [7]

CCCCC/C=C/CC(=O)OC
inactive: outcome [1] | outcome [2] | Potency [8] | outcome [3] | Potency [4] | outcome [5] | Potency [6] | Potency [7]

O=C(CN1CCN(Cc2ccc3c(c2)OCO3)CC1)N1c2ccccc2Sc2ccccc21
inactive: outcome [1] | outcome [9] | Potency [8] | outcome [3] | outcome [5] | Potency [6]
active: Potency [7] 11.9 µM

Cc1nc2n(c(=O)c1CCN1CCC(C(=O)c3ccc(F)cc3)CC1)CCS2
inactive: outcome [1] | outcome [10] | outcome [9] | Potency [4] | outcome [5] | Potency [6] | Potency [7]

O=C(Oc1ccccc1C(=O)O)c1ccccc1O
inactive: outcome [1] | outcome [10] | outcome [9] | Potency [8] | outcome [3] | Potency [4] | outcome [5] | Potency [6] | Potency [7]

C1=CCC(c2ccccc2)CC1 (configuration not stated)
inactive: outcome [1] | outcome [10] | outcome [9] | Potency [8] | outcome [3] | outcome [5] | Potency [6] | Potency [7]

CC(=O)c1ccc2c(c1)CCCC2
inactive: outcome [1] | outcome [3] | Potency [4] | outcome [5] | Potency [6] | Potency [7]

C[C@H]1O[C@H](O[C@H]2[C@H](O)[C@@H](O)[C@@H](O[C@H]3[C@H](O)[C@@H](O)[C@H](O)O[C@@H]3CO)O[C@@H]2CO)[C@H](O)[C@@H](O)[C@@H]1N[C@H]1C=C(CO)[C@@H](O)[C@H](O)[C@H]1O
inactive: outcome [2] | outcome [10] | outcome [9] | Potency [8] | outcome [3] | Potency [4] | outcome [5] | Potency [6]

FC(F)(F)c1ccc(Cl)cc1Cl
inactive: outcome [1] | outcome [10] | outcome [9] | Potency [8] | outcome [3] | Potency [4] | outcome [5] | Potency [6] | Potency [7]

Cc1c(C(C)C)c(=O)n(-c2ccccc2)n1C
inactive: outcome [1] | outcome [3] | outcome [5] | Potency [6] | Potency [7]

C=CCCCCCCCCCCC
inactive: activity change, negative = cytotoxicity [1] -3.69% [at 6.97 µM] | activity, negative = inhibition [10] 4.06% [at 4.65 µM] | activation [9] -0.423% [at 5.23 µM] | activity change, negative = cytotoxicity [8] -1.17% [at 8.39 µM] | caspase activation [3] -1.35% [at 8.39 µM] | activity change, negative = cytotoxicity [4] -0.387% [at 8.39 µM] | caspase-3/7 activation [5] 0.611% [at 8.39 µM] | activity change, negative = cytotoxicity [6] 0.644% [at 8.39 µM] | activation [7] -8.11% [at 8.39 µM]

COc1ccc(OC)c(NC(=O)CC(C)=O)c1
inactive: outcome [1] | outcome [9] | Potency [8] | outcome [3] | Potency [4] | outcome [5] | Potency [6]
active: Potency [7] 54.5 µM

Cc1ccc(C(=O)C(=O)O)cc1C
inactive: outcome [1] | Potency [8] | outcome [3] | Potency [4] | outcome [5] | Potency [6] | Potency [7]

CCNC(=O)/C=C/c1cccc(Br)c1
active: Potency [7] 26.6 µM
inactive: outcome [1] | outcome [9] | Potency [8] | outcome [3] | outcome [5] | Potency [6]

Nc1ccc(/C=C/c2ccc(N)cc2S(=O)(=O)O)c(S(=O)(=O)O)c1
inactive: activity change, negative = cytotoxicity [1] 12.6% [at 0.29 µM] | activity, negative = inhibition [10] -5.44% [at 0.194 µM] | activation [9] 0.0703% [at 0.218 µM] | activity change, negative = cytotoxicity [8] 11% [at 0.349 µM] | activity change, negative = cytotoxicity [4] 8.5% [at 0.349 µM] | caspase-3/7 activation [5] -0.823% [at 0.349 µM] | activity change, negative = cytotoxicity [6] 1.29% [at 0.349 µM] | activation [7] -2.19% [at 0.349 µM]

CNCc1ccccc1
inactive: outcome [1] | outcome [10] | outcome [9] | Potency [8] | outcome [3] | Potency [4] | outcome [5] | Potency [6] | Potency [7]

Nc1c(NC/C=C\COc2cc(CN3CCCCC3)ccn2)c(=O)c1=O
inactive: activity change, negative = cytotoxicity [1] 2.86% [at 15.8 µM] | activity, negative = inhibition [10] -1.01% [at 10.5 µM] | activation [9] -0.0658% [at 11.8 µM] | caspase activation [3] -0.539% [at 19 µM] | caspase-3/7 activation [5] -0.585% [at 19 µM] | activation [7] -1.56% [at 19 µM]

CCCO
inactive: outcome [1] | outcome [3] | Potency [4] | outcome [5] | Potency [6] | Potency [7]

CCOc1ccc(NC(=O)OC(C)C)cc1OCC
active: Potency [7] 48.6 µM
inactive: outcome [1] | outcome [10] | outcome [9] | Potency [4] | outcome [5] | Potency [6]

CCCCCCCCCCCCCCCCCCN(C)C
inactive: outcome [1] | Potency [8] | outcome [3] | Potency [4] | outcome [5] | Potency [6] | Potency [7]

CCCCCCCCOC(C)=O
inactive: outcome [1] | Potency [8] | outcome [3] | Potency [4] | outcome [5] | Potency [6] | Potency [7]

NC(=O)NC(=O)Cc1ccccc1
inactive: outcome [1] | outcome [9] | Potency [8] | outcome [3] | Potency [4] | outcome [5] | Potency [6] | Potency [7]

NS(=O)(=O)c1cc2c(cc1Cl)NC(C(Cl)Cl)NS2(=O)=O (configuration not stated)
inactive: outcome [1] | outcome [10] | outcome [9] | Potency [8] | outcome [5] | Potency [6] | Potency [7]

CCOC(=O)CCc1ccccc1
inactive: outcome [1] | outcome [2] | Potency [4] | outcome [5] | Potency [6] | Potency [7]
